Screens: PubChem, National Center for Advancing Translational Sciences (NCATS)
PNC assembly inh = inhibitors of perinucleolar compartment assembly. activity change (PNC), negative = inhibition, % at 10 µM. PC3M PTB-GFP, PNC prevalence imaging, 16 h; active compounds read low. 3.1% of 140,000 active;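 active means readout at or below -70, meaning at least 70% loss of cells showing the perinucleolar compartment, a nuclear body marking cancer cells; inconclusive means readout between -30 and a set limit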
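Read-out is percentage of cells bearing a perinucleolar compartment, from automated 20x imaging of fixed, Hoechst-stained PC3M PTB-GFP cells. Cells were seeded 4 h, then exposed 16 h to compound (23 nl of library stock) in duplicate plates.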
HPGD inh = inhibitors of human 15-hydroxyprostaglandin dehydrogenase (HPGD); P15428; purified HPGD, NADH fluorescence kinetic, PGE2 substrate; Potency, µM, usual class: inhibitors; 4.3% of 150,000 active; active means well fitted inhibition curve with a large enough effect, not every such curve was filed as active; inconclusive means small, poorly fitted or top-dose-only effect, or another doubt; inactive means no such curve, though single readings can be large or run the other way
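NADH formation kinetics: reaction with 30 uM PGE2 and 1 mM NAD+ (final), 20 nM enzyme, Tris-HCl pH 8 with Tween 20, after 15 min compound preincubation at room temperature. Fluorescence change, last versus first of five reads.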
ALDH1A1 inh = ALDH1A1 (human) enzyme inhibition | Potency, µM (titrated, usually from 75.3 µM), actives largely listed as inhibitors | Purified ALDH1A1, NADH fluorescence, propionaldehyde substrate | 7.3% of 220,000 active | AID 1030; active means well fitted inhibition curve with a large enough effect, not every such curve was filed as active; inconclusive means small, poorly fitted or top-dose-only effect, or another doubt; inactive means no such curve, though single readings can be large or run the other way
NPSR antagonist = blocks cAMP signaling of the human neuropeptide S receptor. Q6W5P4. CHO-NPSR cells, cAMP TR-FRET, antagonist mode. Potency, µM (top dose mostly 38.3 µM), usual class: inhibitors. 1% of 220,000 active. AID 1461; further: nearly all actives have a fitted effect of over 50% in size
Target sequence (Q6W5P4 whole entry, looked up): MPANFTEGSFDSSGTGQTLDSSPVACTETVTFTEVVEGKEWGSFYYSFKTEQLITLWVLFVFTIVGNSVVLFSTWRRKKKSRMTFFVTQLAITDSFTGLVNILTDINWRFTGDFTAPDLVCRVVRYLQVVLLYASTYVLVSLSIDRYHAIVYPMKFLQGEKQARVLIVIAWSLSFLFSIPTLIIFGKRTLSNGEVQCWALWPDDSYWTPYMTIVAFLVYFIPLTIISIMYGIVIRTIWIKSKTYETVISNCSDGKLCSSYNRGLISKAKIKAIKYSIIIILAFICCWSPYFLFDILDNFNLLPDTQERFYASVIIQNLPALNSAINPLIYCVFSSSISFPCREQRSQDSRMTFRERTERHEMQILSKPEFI
IMPase inh = IMPase inhibition in cells | 120,000 tested, under 10 active | P97697 | CHO-M1 cells, IP1 accumulation, HTRF TR-FRET ratio | inhibition (IP1 accumulation), % at 46.1 µM; active means well fitted curve in the direction sought with a large enough effect in the signal ratio, not every such curve was filed as active; inconclusive means small, poorly fitted or top-dose-only effect, or a change in a side signal; inactive means no such curve, though single readings can be large or run the other way; the % refers to the signal ratio;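 further: cells stimulated with carbachol in lithium chloride buffer; higher means more IMPase inhibition seen as more IP1 and lower FRET ratio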
Target sequence (P97697 whole entry, looked up): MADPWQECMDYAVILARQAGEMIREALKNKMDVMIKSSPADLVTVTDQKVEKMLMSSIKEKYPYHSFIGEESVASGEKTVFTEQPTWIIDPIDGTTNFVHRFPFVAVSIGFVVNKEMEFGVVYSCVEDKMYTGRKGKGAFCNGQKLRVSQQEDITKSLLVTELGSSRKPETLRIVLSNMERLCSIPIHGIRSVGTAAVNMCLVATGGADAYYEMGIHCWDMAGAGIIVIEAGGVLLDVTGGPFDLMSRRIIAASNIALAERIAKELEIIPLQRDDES
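In this qHTS, compounds (final up to 46 uM) act on CHO-M1 cells that are then activated through the M1 receptor with carbachol, in pH 7.4 buffer containing 50 mM LiCl, for 30 min. IP1 accumulation is quantified by the IP-One immunoassay.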
IMPase Li cell = IMPase inhibition in cells with lithium potentiation. Potency, µM (top dose mostly 59.4 µM), most hits filed as inhibitors. 0.35% of 210,000 active. CHO-M1 cells, IP1 TR-FRET (IP-One), carbachol + lithium;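 further: IP1 builds up when IMPase is blocked and the TR-FRET signal falls; nearly all actives have a fitted effect of over 50% in size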
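CHO cells stably expressing M1 receptor (2000/well, cultured 16–30 h) treated 30 min at 37C with compound plus low lithium. Cytosolic IP1 by TR-FRET (665/620 ratio and 620 channel) after 10 min lysis; AC50 by Hill fit.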
Each line names hits and unclear results; the compound was inactive in the other large screens; ! = not confirmed by another sample. Compounds with a hit are over-represented: about 11% of the library has one in this group of screens. Unless noted, the call rests on the fitted dose curve; in most records, active means well fitted curve in the direction sought with a large enough effect; inconclusive means small, poorly fitted or top-dose-only effect, or another doubt; inactive means no such curve, though single readings can be large; an effect the other way counts as inactive or inconclusive.

Cc1ccc(C(C[N+](=O)[O-])c2c(C)[nH]n(-c3ccccc3)c2=O)cc1 (configuration not stated)	ALDH1A1 inh inconclusive (no result: IMPase inh)
COc1ccc(S(=O)(=O)n2c(CCN3CCOCC3)nc3ccccc32)cc1	PNC assembly inh inconclusive
CCOC(=O)N1CCN(CC(O)COc2ccc(OC)cc2C(C)(C)C)CC1 (configuration not stated)	none (no result: IMPase inh)
CC(=O)c1ccc(NC(=O)C(C)Sc2ccccn2)cc1 (configuration not stated)	ALDH1A1 inh inconclusive (no result: PNC assembly inh, HPGD inh, IMPase inh)
O=C(CSCc1cccc(CSCC(=O)Nc2ccccc2)n1)Nc1ccccc1	PNC assembly inh inconclusive
COc1cccc(Cn2nc(C(=O)O)c3ccccc3c2=O)c1	ALDH1A1 inh inconclusive (no result: PNC assembly inh, HPGD inh, IMPase inh)
Cc1ccc(NC(=O)CSC2=C(C#N)C(c3ccco3)CC(=O)N2)cc1 (configuration not stated)	ALDH1A1 inh 14µM
COc1ccc(C(=O)Nc2sc(C(=O)N(C)C)c(C)c2C#N)cc1[N+](=O)[O-]	ALDH1A1 inh inconclusive (no result: IMPase inh)
CC(=O)c1ccc(OC2C(O)COC2/C=C/c2ccc(Cl)cc2)cc1 (configuration not stated)	ALDH1A1 inh 4µM! (no result: PNC assembly inh, HPGD inh, NPSR antagonist, IMPase inh, IMPase Li cell)
CCOC(=O)c1cnc(SCc2cccc3ccccc23)nc1N	HPGD inh 28.2µM, ALDH1A1 inh inconclusive
O=C(N[C@H](CO)[C@H](O)c1ccc([N+](=O)[O-])cc1)C(Cl)Cl	ALDH1A1 inh 14µM! (no result: PNC assembly inh, NPSR antagonist)
COc1cccc(C(=O)CSc2nnc(-c3cc(OC)c(OC)c(OC)c3)o2)c1	ALDH1A1 inh inconclusive
Cc1ccc(NC(=O)CSC2=C(C#N)C(c3ccco3)C3=C(CC(C)(C)CC3=O)N2)cc1 (configuration not stated)	ALDH1A1 inh 13µM
Cc1cc(NC(=O)NC2(C(F)(F)F)Oc3ccc(Cl)cc3O2)no1 (configuration not stated)	none
CC(NC(=O)CSC(=S)N(C)C)C12CC3CC(CC(C3)C1)C2 (configuration not stated)	ALDH1A1 inh 13µM (no result: HPGD inh, IMPase Li cell)
Cc1ccc(C2c3c(oc4ccccc4c3=O)C(=O)N2CCCN2CCOCC2)o1 (configuration not stated)	ALDH1A1 inh inconclusive
Cc1c(N)cc[n+](CC(=O)c2ccccc2)c1C	none (no result: PNC assembly inh, HPGD inh, IMPase inh)
O=C1C2C3C=CC(C2C(=O)N1C1CCCCC1)C1C2C(=O)N(C4CCCCC4)C(=O)C2C31 (configuration not stated)	ALDH1A1 inh 1.41µM
COC(=O)c1c(NC(=O)c2nc3ccccc3s2)sc2c1CC(C)(C)NC2(C)C	ALDH1A1 inh inconclusive, NPSR antagonist inconclusive (no result: PNC assembly inh, HPGD inh, IMPase inh)
Cc1ccccc1N1C(=O)CSC1=C(C#N)C#N	ALDH1A1 inh 3.5µM (no result: PNC assembly inh, HPGD inh, IMPase inh)
O=C(OCCN1C(=O)c2cccc3c(N4CCOCC4)ccc(c23)C1=O)c1ccc(Cl)cc1Cl	PNC assembly inh -98, NPSR antagonist inconclusive
CCN(CC)CC(O)c1cccn1-c1ccc(CNC(=O)NC(C)C)cc1 (configuration not stated)	ALDH1A1 inh inconclusive (no result: PNC assembly inh, HPGD inh, IMPase inh)
Cc1cc(C(=O)Nc2ccc3c(c2)OCCO3)c(C)o1	none
CSc1ccccc1NC(=O)Cc1ccccc1[N+](=O)[O-]	none (no result: PNC assembly inh, HPGD inh, IMPase inh)
CCOC(=O)c1c(C)c(C(=O)N2CCN(C(=O)c3ccco3)CC2)c(C)n1C	ALDH1A1 inh 13µM
O=C(CN1C(=O)NC2(CCCCC2)C1=O)N1CCN(S(=O)(=O)c2ccccc2)CC1	none (no result: PNC assembly inh, HPGD inh, IMPase inh)
CN1CCN(C(=O)c2ccc(CSc3ccc(Cl)cc3)cc2)CC1	PNC assembly inh inconclusive, HPGD inh 8.91µM
CCCCNC(=O)c1ccccc1C(=O)NCCCC	PNC assembly inh inconclusive
O=C(NC(N1CCCCCC1)C(Cl)(Cl)Cl)c1ccccc1Cl (configuration not stated)	ALDH1A1 inh 11µM (no result: IMPase inh)
CCCCC[n+]1ccn(C2=C([O-])c3ccccc3C(=O)/C2=N\S(=O)(=O)c2ccccc2)c1	ALDH1A1 inh 5µM
CC(=O)c1oc2ccccc2c1NC(=O)CCCN1C(=O)c2ccccc2C1=O	IMPase Li cell 13µM
CCN(CC)CCNS(=O)(=O)c1ccc2[nH]cc(C(=O)O)c(=O)c2c1	none
Cc1cc(C)n(Cc2ccccc2)c(=O)c1S(=O)(=O)c1ccccc1	ALDH1A1 inh inconclusive
COC(=O)c1ccc(N2OC3(C)C=CC2CC3)cc1 (configuration not stated)	ALDH1A1 inh inconclusive (no result: IMPase inh)
CCOc1ccc(N2C(=O)CC(N)C2=O)cc1 (configuration not stated)	PNC assembly inh inconclusive, HPGD inh 39.8µM, ALDH1A1 inh 1.12µM
COCCNC(=S)NNc1ccc(Cl)c(C(=O)O)c1	ALDH1A1 inh 8.9µM (no result: PNC assembly inh, HPGD inh, IMPase inh, IMPase Li cell)
CC1CC1C(=O)Nc1nc(-c2ccccc2)cs1 (configuration not stated)	ALDH1A1 inh 10µM
O=C(O)C=C1C2CC3CC(C2)CC1C3	PNC assembly inh -82
CC1(C)CC(=O)C2=C(C1)Oc1ncn(Cc3ccco3)c(=N)c1C2c1ccccc1 (configuration not stated)	none (no result: HPGD inh, IMPase Li cell)
Cc1cccc(NC(=O)CSCc2nc3c(nnn3Cc3ccc(F)cc3)c(=O)[nH]2)c1C	none (no result: PNC assembly inh, HPGD inh, IMPase inh)
CCN1CCN(c2ncc3c(n2)CC(c2ccc(OC)c(OC)c2)CC3=O)CC1 (configuration not stated)	none
O=C(O)c1ccc(N2CC3CC(C2)c2cccc(=O)n2C3)c(NS(=O)(=O)c2cccc(C(F)(F)F)c2)c1 (configuration not stated)	none (no result: PNC assembly inh, HPGD inh, IMPase inh)
Cc1nnc(SCC(=O)Nc2ncc(Cc3ccc(F)cc3)s2)n1N	none
CC(Oc1ccc(Cl)cc1Cl)C(=O)NC1CCSC1=O (configuration not stated)	HPGD inh 14µM
